In article PMC7862700, “An all-to-all approach to the identification of sequence-specific readers for epigenetic DNA modifications on cytosine”:

Experiments:
Assay in all cases: DAPPL (digital affinity profiling via proximity ligation, sequencing); 10 mM Tris-HCl pH 7.5, 50 mM NaCl, 1 mM DTT, 4% glycerol, room temperature, 30 min; GST-TFs on glutathione beads, 16-mer random dsDNA library, 0.1% formaldehyde crosslink after washing; high values mean tight binding
[1] = biological target: T1, FLI1 (Homo sapiens, UniProt Q01543 1-452); conditions: protein: recombinant; tags: N-terminal GST; dsDNA, one strand shown
T1 sequence: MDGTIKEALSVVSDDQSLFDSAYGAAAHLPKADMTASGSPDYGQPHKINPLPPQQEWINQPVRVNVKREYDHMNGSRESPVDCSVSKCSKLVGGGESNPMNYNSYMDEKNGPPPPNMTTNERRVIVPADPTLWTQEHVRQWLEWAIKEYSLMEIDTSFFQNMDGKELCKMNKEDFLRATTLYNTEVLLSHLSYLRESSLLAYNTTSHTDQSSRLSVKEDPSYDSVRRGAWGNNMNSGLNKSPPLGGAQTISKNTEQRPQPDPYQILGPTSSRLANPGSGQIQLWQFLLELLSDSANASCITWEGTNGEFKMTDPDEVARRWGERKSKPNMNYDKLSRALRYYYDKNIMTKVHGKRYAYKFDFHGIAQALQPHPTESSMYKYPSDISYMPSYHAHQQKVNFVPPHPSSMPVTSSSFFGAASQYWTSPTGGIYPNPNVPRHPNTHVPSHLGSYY
Procedure, shortened: (§1)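 GST fusions of human transcription factors were expressed in yeast and captured with glutathione beads. Once given DNA barcodes and pooled alongside a tag-only sample, they were incubated for 30 min at room temperature with 200 nmole of a random double-stranded 16-mer DNA library in Tris/NaCl/DTT/glycerol buffer, then washed, crosslinked (0.1% formaldehyde), proximity-ligated, PCR-amplified and sequenced on an Illumina NextSeq500. The binding signal of each hexamer is its read frequency for a factor divided by its frequency for the tag-only sample.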

[2] = biological target: T2, ELK1 (Homo sapiens, UniProt P19419 1-428); conditions: protein: recombinant; tags: N-terminal GST; dsDNA, one strand shown
T2 sequence: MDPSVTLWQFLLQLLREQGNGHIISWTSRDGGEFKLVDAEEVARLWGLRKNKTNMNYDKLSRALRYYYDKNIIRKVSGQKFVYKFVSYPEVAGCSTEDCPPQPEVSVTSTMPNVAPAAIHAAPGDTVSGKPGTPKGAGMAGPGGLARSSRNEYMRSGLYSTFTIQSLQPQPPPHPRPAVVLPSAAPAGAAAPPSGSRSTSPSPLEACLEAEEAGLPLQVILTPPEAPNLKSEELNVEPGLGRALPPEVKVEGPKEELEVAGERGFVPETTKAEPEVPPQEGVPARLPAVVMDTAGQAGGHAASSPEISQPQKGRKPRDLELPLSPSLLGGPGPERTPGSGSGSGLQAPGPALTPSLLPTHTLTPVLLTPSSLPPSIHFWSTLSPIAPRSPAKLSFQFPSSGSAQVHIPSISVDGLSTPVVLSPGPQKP
Procedure, shortened: as §1

[3] = biological target: T3, GABPA (Homo sapiens, UniProt Q06546 1-454); conditions: protein: recombinant; tags: N-terminal GST; dsDNA, one strand shown
T3 sequence: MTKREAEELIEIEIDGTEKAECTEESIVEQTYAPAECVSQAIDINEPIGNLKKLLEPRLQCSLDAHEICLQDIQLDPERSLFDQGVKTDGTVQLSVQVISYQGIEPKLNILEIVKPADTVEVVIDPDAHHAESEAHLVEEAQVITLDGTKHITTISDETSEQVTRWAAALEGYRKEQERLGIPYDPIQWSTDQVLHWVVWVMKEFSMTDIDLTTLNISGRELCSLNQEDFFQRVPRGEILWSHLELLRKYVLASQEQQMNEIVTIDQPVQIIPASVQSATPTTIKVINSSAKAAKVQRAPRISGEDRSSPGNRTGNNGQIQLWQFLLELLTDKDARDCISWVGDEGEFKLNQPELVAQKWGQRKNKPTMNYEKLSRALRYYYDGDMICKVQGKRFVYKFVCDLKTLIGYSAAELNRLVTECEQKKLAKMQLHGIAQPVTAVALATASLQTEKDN
Procedure, shortened: as §1

[4] = biological target: T4, ERG (Homo sapiens, UniProt P11308 1-479); conditions: protein: recombinant; tags: N-terminal GST; dsDNA, one strand shown
T4 sequence: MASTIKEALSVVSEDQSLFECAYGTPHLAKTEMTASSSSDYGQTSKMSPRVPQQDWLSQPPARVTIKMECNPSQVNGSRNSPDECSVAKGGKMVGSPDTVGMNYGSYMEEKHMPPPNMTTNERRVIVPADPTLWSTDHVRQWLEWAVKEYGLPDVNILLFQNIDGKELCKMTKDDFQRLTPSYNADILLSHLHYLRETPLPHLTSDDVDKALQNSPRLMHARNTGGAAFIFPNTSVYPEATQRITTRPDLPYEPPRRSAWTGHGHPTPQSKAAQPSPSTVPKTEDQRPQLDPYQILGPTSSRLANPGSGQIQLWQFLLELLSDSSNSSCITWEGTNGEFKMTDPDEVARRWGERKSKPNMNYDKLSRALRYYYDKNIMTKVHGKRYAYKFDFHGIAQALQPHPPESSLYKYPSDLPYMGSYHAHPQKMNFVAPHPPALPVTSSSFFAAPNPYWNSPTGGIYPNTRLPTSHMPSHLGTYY
Procedure, shortened: as §1

[5] = biological target: ELF1 (Homo sapiens, UniProt P32519 1-619); conditions: protein: recombinant; tags: N-terminal GST; dsDNA, one strand shown
Procedure, shortened: as §1

[6] = biological target: T5, EHF (Homo sapiens, UniProt Q9NZC4 1-300); conditions: protein: recombinant; tags: N-terminal GST; dsDNA, one strand shown
T5 sequence: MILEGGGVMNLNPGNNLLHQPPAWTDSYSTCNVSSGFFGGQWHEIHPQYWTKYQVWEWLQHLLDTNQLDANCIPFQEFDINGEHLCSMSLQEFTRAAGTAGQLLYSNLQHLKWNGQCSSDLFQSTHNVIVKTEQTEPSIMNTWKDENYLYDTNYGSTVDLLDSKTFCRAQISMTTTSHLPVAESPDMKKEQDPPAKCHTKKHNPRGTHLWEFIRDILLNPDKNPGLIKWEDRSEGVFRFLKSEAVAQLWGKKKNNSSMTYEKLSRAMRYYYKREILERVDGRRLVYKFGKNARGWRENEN
Procedure, shortened: as §1

[7] = biological target: SPI1 (Homo sapiens, UniProt P17947 1-270); conditions: protein: recombinant; tags: N-terminal GST; dsDNA, one strand shown
Procedure, shortened: as §1

[8] = biological target: SPIB (Homo sapiens, UniProt Q01892 1-262); conditions: protein: recombinant; tags: N-terminal GST; dsDNA, one strand shown
Procedure, shortened: as §1

[9] = biological target: T6, ELK3 (Homo sapiens, UniProt P41970 1-407); conditions: protein: recombinant; tags: N-terminal GST; dsDNA, one strand shown
T6 sequence: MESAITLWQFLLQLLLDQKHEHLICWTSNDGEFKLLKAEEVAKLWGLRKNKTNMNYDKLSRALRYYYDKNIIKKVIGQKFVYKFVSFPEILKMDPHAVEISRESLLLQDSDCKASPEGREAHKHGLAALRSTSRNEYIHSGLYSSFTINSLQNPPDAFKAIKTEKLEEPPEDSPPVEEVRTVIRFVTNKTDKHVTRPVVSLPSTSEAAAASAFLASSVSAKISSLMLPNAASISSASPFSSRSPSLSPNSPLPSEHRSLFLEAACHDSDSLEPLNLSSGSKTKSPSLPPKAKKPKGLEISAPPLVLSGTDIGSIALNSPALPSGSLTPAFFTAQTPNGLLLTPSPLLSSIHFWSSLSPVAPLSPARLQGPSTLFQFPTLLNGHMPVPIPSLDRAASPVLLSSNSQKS
Procedure, shortened: as §1

[10] = biological target: T7, FEV (Homo sapiens, UniProt Q99581 1-238); conditions: protein: recombinant; tags: N-terminal GST; dsDNA, one strand shown
T7 sequence: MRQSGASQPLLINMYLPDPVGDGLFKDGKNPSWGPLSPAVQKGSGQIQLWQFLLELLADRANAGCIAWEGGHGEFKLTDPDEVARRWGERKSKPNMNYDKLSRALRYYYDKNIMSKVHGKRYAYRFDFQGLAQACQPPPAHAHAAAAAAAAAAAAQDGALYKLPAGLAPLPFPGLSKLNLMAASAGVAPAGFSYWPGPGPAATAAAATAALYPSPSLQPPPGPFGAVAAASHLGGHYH
Procedure, shortened: as §1

[11] = biological target: ETV5 (Homo sapiens, UniProt P41161 1-510); conditions: protein: recombinant; tags: N-terminal GST; dsDNA, one strand shown
Procedure, shortened: as §1

[12] = biological target: HSF1 (Homo sapiens, UniProt Q00613 1-529); conditions: protein: recombinant; tags: N-terminal GST; chain copies: 3; dsDNA, one strand shown
Procedure, shortened: as §1

[13] = biological target: T8, SPIC (Homo sapiens, UniProt Q8N5J4 1-248); conditions: protein: recombinant; tags: N-terminal GST; dsDNA, one strand shown
T8 sequence: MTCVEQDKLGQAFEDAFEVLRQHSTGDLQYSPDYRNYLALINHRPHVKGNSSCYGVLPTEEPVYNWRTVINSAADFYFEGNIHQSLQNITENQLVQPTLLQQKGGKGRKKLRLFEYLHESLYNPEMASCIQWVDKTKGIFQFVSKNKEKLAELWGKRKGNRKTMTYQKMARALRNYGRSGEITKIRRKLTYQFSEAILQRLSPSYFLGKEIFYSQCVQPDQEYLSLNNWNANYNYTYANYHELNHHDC
Procedure, shortened: as §1

[14] = biological target: ELF4 (Homo sapiens, UniProt Q99607 1-663); conditions: protein: recombinant; tags: N-terminal GST; dsDNA, one strand shown
Procedure, shortened: as §1

[15] = biological target: T9, ELK4 (Homo sapiens, UniProt P28324-2 1-405); conditions: protein: recombinant; tags: N-terminal GST; dsDNA, one strand shown
T9 sequence: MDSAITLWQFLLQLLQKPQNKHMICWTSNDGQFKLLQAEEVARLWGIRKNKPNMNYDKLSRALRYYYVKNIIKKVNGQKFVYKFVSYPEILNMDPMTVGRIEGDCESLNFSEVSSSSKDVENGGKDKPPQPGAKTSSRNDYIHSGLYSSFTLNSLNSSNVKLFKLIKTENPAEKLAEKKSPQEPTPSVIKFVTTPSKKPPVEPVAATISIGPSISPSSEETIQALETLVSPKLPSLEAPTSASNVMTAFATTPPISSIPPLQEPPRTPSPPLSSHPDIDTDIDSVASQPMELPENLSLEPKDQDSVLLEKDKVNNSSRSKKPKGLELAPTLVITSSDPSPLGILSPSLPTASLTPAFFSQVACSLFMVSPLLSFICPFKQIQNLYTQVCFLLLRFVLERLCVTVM
Procedure, shortened: as §1

[16] = biological target: T10, ETV2 (Homo sapiens, UniProt O00321 1-342); conditions: protein: recombinant; tags: N-terminal GST; dsDNA, one strand shown
T10 sequence: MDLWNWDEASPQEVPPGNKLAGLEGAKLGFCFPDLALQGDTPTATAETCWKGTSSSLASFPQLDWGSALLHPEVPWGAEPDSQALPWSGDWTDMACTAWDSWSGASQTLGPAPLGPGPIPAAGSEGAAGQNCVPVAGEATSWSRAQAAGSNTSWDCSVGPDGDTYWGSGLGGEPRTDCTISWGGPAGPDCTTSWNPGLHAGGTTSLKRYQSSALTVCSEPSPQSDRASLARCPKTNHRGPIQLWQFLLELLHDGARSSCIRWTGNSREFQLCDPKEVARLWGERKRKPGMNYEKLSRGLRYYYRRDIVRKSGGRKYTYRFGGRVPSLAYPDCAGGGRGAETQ
Procedure, shortened: as §1

[17] = biological target: T11, ELF3 (Homo sapiens, UniProt P78545 1-371); conditions: protein: recombinant; tags: N-terminal GST; dsDNA, one strand shown
T11 sequence: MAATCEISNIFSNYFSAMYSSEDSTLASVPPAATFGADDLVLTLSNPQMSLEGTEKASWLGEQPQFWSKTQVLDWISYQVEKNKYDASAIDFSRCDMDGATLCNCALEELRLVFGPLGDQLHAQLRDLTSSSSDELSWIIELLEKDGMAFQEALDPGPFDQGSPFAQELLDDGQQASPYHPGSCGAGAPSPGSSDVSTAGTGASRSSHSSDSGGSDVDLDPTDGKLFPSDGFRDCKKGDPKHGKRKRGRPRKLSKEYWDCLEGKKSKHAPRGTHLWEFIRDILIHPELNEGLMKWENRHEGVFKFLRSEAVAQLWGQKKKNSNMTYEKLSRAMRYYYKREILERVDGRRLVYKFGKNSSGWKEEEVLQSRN
Procedure, shortened: as §1

[18] = biological target: CRX (Homo sapiens, UniProt O43186 1-299); conditions: protein: recombinant; tags: N-terminal GST; dsDNA, one strand shown
Procedure, shortened: as §1

[19] = biological target: ETV1 (Homo sapiens, UniProt P50549 1-477); conditions: protein: recombinant; tags: N-terminal GST; dsDNA, one strand shown
Procedure, shortened: as §1

Sequence of ETV1 (P50549 whole entry): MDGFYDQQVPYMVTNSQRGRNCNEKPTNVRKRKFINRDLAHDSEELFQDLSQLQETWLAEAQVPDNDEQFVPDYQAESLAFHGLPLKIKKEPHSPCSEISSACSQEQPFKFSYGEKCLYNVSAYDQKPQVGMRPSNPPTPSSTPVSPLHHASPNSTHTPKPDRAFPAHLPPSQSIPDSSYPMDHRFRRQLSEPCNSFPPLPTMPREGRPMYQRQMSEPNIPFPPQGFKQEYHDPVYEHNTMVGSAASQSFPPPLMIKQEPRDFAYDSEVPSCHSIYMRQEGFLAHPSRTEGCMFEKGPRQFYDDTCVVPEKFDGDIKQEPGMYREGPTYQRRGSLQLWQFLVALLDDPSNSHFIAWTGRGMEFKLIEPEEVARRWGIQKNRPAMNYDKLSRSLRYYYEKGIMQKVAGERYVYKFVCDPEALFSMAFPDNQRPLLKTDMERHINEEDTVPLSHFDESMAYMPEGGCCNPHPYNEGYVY
Sequence of CRX (O43186 whole entry): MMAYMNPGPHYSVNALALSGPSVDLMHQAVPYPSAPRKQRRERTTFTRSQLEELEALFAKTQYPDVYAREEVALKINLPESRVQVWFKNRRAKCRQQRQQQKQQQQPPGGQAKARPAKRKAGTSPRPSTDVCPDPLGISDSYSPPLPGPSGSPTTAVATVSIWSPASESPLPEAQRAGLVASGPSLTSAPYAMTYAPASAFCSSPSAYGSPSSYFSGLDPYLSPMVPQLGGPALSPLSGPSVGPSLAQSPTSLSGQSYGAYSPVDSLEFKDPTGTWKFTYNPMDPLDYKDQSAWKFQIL
Sequence of HSF1 (Q00613 whole entry): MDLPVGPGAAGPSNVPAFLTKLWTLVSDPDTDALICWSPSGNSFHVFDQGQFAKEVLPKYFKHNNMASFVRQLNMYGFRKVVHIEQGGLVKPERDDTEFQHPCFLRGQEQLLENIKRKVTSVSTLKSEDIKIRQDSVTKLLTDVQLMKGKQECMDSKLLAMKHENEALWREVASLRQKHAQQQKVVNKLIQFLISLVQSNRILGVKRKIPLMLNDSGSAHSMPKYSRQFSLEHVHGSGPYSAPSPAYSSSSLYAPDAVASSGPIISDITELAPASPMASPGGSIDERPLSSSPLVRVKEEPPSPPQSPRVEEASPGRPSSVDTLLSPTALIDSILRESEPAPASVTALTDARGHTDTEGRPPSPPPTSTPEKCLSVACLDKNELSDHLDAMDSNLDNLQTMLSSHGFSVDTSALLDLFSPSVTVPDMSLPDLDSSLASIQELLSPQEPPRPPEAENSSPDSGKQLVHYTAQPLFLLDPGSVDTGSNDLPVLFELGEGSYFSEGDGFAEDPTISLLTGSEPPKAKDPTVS
Sequence of SPIB (Q01892 whole entry): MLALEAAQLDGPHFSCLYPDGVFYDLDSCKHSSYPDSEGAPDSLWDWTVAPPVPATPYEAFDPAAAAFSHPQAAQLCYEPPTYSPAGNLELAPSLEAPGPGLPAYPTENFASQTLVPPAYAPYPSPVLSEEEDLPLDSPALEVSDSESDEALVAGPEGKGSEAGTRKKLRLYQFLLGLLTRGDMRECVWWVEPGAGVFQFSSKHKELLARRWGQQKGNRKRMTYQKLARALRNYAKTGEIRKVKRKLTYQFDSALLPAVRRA
Sequence of ELF1 (P32519 whole entry): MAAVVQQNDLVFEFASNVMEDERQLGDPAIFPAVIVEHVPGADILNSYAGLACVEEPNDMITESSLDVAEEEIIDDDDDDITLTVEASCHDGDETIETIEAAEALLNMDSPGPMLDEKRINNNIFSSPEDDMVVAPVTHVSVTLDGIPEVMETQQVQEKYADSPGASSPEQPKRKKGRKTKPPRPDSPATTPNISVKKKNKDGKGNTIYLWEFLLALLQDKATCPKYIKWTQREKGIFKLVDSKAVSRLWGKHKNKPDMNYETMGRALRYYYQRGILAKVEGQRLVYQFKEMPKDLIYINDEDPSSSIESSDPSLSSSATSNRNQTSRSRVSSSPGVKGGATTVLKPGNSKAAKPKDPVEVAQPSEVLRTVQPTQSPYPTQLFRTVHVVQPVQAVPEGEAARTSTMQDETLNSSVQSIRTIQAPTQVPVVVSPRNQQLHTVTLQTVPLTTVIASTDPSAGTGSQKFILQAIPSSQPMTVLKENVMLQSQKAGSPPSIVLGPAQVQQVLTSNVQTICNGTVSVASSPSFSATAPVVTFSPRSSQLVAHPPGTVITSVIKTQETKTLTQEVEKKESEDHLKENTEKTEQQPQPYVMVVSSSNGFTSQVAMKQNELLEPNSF
Sequence of ELF4 (Q99607 whole entry): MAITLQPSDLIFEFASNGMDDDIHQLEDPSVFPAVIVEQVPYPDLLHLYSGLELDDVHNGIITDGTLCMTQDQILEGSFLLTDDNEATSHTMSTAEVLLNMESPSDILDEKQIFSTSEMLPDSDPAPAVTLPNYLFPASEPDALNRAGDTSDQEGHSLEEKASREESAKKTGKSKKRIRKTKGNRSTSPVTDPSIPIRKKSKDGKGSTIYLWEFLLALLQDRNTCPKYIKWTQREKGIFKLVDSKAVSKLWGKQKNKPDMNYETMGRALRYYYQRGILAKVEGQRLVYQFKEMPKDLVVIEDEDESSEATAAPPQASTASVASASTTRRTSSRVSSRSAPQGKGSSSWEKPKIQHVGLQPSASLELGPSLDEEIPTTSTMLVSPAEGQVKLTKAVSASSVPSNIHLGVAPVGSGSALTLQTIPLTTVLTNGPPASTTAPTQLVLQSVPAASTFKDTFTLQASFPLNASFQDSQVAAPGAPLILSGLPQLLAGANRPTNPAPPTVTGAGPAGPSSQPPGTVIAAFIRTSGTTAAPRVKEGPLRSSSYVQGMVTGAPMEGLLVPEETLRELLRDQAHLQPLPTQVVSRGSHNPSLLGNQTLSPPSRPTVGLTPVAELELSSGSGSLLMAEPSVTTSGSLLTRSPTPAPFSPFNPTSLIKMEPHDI
Sequence of ETV5 (P41161 whole entry): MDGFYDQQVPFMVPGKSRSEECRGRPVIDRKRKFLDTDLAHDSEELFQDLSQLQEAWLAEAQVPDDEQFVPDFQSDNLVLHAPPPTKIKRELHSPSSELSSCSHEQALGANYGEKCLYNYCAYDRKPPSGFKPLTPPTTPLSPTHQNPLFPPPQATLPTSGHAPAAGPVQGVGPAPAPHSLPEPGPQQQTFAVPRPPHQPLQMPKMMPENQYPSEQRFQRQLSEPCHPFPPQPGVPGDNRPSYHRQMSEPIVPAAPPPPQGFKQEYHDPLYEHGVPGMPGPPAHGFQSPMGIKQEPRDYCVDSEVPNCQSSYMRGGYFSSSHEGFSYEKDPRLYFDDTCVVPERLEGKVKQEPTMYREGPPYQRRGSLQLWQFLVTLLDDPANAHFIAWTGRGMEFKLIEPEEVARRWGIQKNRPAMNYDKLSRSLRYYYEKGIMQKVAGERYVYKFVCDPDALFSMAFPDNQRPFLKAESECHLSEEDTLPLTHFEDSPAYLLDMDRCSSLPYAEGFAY

## CTCTGG
[1]
  binding signal: 1.31 fold enrichment (6-mer frequency, TF over GST control)
[2]
  binding signal: 1.5 fold enrichment (6-mer frequency, TF over GST control)
[3]
  binding signal: 1.3 fold enrichment (6-mer frequency, TF over GST control)
[4]
  binding signal: 1.28 fold enrichment (6-mer frequency, TF over GST control)
[5]
  binding signal: 1.34 fold enrichment (6-mer frequency, TF over GST control)
[6]
  binding signal: 1.35 fold enrichment (6-mer frequency, TF over GST control)
[7]
  binding signal: 1.4 fold enrichment (6-mer frequency, TF over GST control)
[8]
  binding signal: 1.12 fold enrichment (6-mer frequency, TF over GST control)
[9]
  binding signal: 1.48 fold enrichment (6-mer frequency, TF over GST control)
[10]
  binding signal: 1.33 fold enrichment (6-mer frequency, TF over GST control)
[11]
  binding signal: 1.32 fold enrichment (6-mer frequency, TF over GST control)
[12]
  binding signal: 1.81 fold enrichment (6-mer frequency, TF over GST control)
[13]
  binding signal: 1.25 fold enrichment (6-mer frequency, TF over GST control)
[14]
  binding signal: 1.36 fold enrichment (6-mer frequency, TF over GST control)
[15]
  binding signal: 1.23 fold enrichment (6-mer frequency, TF over GST control)
[16]
  binding signal: 1.09 fold enrichment (6-mer frequency, TF over GST control)
[17]
  binding signal: 1.37 fold enrichment (6-mer frequency, TF over GST control)
[18]
  binding signal: 1.35 fold enrichment (6-mer frequency, TF over GST control)
[19]
  binding signal: 1.22 fold enrichment (6-mer frequency, TF over GST control)
